In PubChem BioAssay AID2061305 (National Center for Advancing Translational Sciences (NCATS), 2025) one finds Potency data, which are given here for ten molecules.

Results filed as inconclusive are left out. The source made the active and inactive calls. Calls follow the shape of the dose curve; as a rule, active = well fitted inhibition curve with a large enough effect; inconclusive = small, poorly fitted or top-dose-only effect; inactive = flat fitted curve, though single readings scatter. Where a SMILES comes first, the peptide text is derived from it. [ ]: non-standard residue; d: D form. The star is where a group is joined. Dolaproine = CO[C@@H]([C@@H]1CCCN1)[C@@H](C)C(=O)O; Dil = CC[C@H](C)[C@H](NC)[C@@H](CC(=O)O)OC; NMe2Val = CC(C)[C@@H](C(=O)*)N(C)C; X1 = C[C@@H](N*)[C@@H](O)c1ccccc1; NMeV = CN[C@H](C(=O)O)C(C)C

The experiment is described as follows: Identification of antibody-drug conjugate (ADC) payloads which are substrates of ATP-binding cassette drug efflux transporters: ABCB1-HeLa-KB-3-1 cell line. Particulars: KB-3-1 (HeLa derivative) viability, CellTiter-Glo, 48 h. The source says:
Antibody-drug conjugates (ADCs) feature an antibody recognizing a specific protein joined to a potent toxic payload. Numerous antibody-drug conjugates have received FDA approval; however, clinical resistance arises. Resistance mechanisms include decreased expression or mutation of the antibody target, impaired payload release, or increased expression of ATP-binding cassette (ABC) efflux transporters associated with multidrug resistance. We therefore sought to characterize the interaction of ABC multidrug transporters with ADC payloads. We performed a high-throughput screen with 27 common ADC payloads using cells lines expressing ABC transporters P-glycoprotein (P-gp, encoded by ABCB1) or ABCG2 (encoded by ABCG2). Confirmatory assays were also performed using cells transfected to express P-gp, ABCG2, or MRP1 (encoded by ABCC1). Several commonly used ADC payloads were substrates of P-gp, including calicheamicin gamma1, monomethyl auristatin E, DM1, and DM4. All the pyrrolobenzodiazepines tested - SJG136, SGD-1882, SG2057, and SG3199 - were substrates of P-gp, ABCG2, and MRP1. […] These findings highlight the risk of transporter-mediated resistance with certain ADC payloads and underscore the importance of selecting payloads that evade ABC transporter recognition in future ADC development.
HEK-293 cells were transfected with empty vector (pcDNA) or vector containing the human ABCB1 (MDR-19), ABCG2 (R-5), or ABCC1 gene (MRP1) and were maintained in EMEM with 2 mg/mL G418 added to maintain transporter expression. The HeLa derivative KB-3-1 and the P-gp overexpressing KB-8-5-11 subline were maintained in DMEM; KB-8-5-11 additionally received 100 ng/mL colchicine. H460 parental cells were obtained from the Division of Cancer Treatment and Diagnosis Tumor Repository, National Cancer Institute at Frederick, MD and were cultured in RPMI. The ABCG2 expressing subline H460 MX20 was generated by selecting H460 cells in 20 nM mitoxantrone. Media in all cases was supplemented with 10% FBS and 1% penicillin-streptomycin. We explored 27 common ADC payloads, in two orthogonal, paired cell line sets-a drug selected and transfected set for each transporter--to identify substrates of the ABC transporters P-gp and ABCG2. Compounds were sourced from Levena Biopharma (San Diego, CA), Selleck Chem (Houston, TX), ChemieTek (Indianapolis, IN), or Microsource Discovery Systems (Gaylordsville, CT). Screening was performed as previously described. Briefly, cells were plated at a density of 500 cells/well in 1536 well plates with compounds added using a 1536-head pin tool (Kalypsys, San Diego CA). Cells were incubated with cytotoxic drugs and processed with CellTiter Glo reagent (Promega, Madison, WI) to determine viability after 48 hours. P-gp substrates were identified by comparing compound activity between paired sets of low-expressing (sensitive) and over-expressing (resistant) cell lines.
(In general: ATP-based viability assays read luminescence as a measure of living cells.)
For the molecule `CC[C@H](C)[C@H](NC(=O)[C@H]1CCCCN1C)C(=O)N(C)[C@H](C[C@@H](OC(C)=O)c1nc(C(=O)N[C@@H](Cc2ccccc2)C[C@H](C)C(=O)O)cs1)C(C)C`, the Potency was 0.3 nM (active).

Regarding `COc1cc2cc(C(=O)N3C[C@@H](CCl)c4c3cc(O)c3ccccc43)[nH]c2c(OC)c1OC`, the Potency was 1.3 nM (active).

In the case of `CC[C@H](C)[C@@H]([C@@H](CC(=O)N1CCC[C@H]1[C@H](OC)[C@@H](C)C(=O)N[C@H](C)[C@@H](O)c1ccccc1)OC)N(C)C(=O)[C@@H](NC(=O)[C@H](C(C)C)N(C)C)C(C)C`, the Potency is 0.2 nM (active).

Turning to `COc1cc2cc(c1Cl)N(C)C(=O)C[C@H](OC(=O)[C@H](C)N(C)C(=O)CCC(C)(C)S)[C@]1(C)OC1[C@H](C)C1C[C@@](O)(NC(=O)O1)[C@H](OC)/C=C/C=C(\C)C2` (stereo not given in full), the Potency was 0.5 nM (active).

As for `CC[C@H](C)[C@@H]1NC(=O)CNC(=O)[C@H]2Cc3c([nH]c4cc(O)ccc34)S(=O)C[C@H](NC(=O)CNC1=O)C(=O)N[C@@H](CC(N)=O)C(=O)N1C[C@H](O)C[C@H]1C(=O)N[C@@H]([C@@H](C)[C@@H](O)CO)C(=O)N2` (stereo not given in full), the Potency was 5290 nM (active).

For `CC[C@@]1(O)C(=O)OCc2c1cc1n(c2=O)Cc2cc3ccccc3nc2-1`, the Potency was 334 nM (active).

For the molecule `CC[C@H](C)[C@@H]([C@@H](CC(=O)N1CCC[C@H]1[C@H](OC)[C@@H](C)C(=O)N[C@@H](Cc1ccccc1)C(=O)O)OC)N(C)C(=O)[C@@H](NC(=O)[C@H](C(C)C)N(C)C)C(C)C` (NMe2Val-V[Dil][Dolaproine]F-OH), the Potency was 33.4 nM (active).

As for `CC[C@H](C)[C@@H]([C@@H](CC(=O)N1CCC[C@H]1[C@H](OC)[C@@H](C)C(=O)N[C@H](C)[C@@H](O)c1ccccc1)OC)N(C)C(=O)[C@@H](NC(=O)[C@@H](NC)C(C)C)C(C)C` (H-[NMeV]V[Dil][Dolaproine]-X1), the Potency is 0.3 nM (active).

For `COc1cccc2c1C(=O)c1c(O)c3c(c(O)c1C2=O)C[C@@](O)(C(=O)CO)CC3OC1CC(N2CCOC(OC)C2)C(O)C(C)O1` (stereo not given in full), the Potency was 11.8 nM (active).

As for `CC[C@H](C)[C@H](NC(=O)[C@H]1CCCCN1C)C(=O)N(C)[C@H](C[C@@H](OC(C)=O)c1nc(C(=O)O)cs1)C(C)C`, the Potency is 472 nM (active).
